Data on 8 compounds can be found in PubChem BioAssay (NCI).

The panel holds about 83,000 compounds, 20% with a hit somewhere; the sample as a whole holds those more often.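 In brief: 96-well plates, 48 h treatment, single concentration, percent growth endpoint.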 Unmarked numbers belong to inactive results. The source made the active and inactive calls. The calls were made as follows: active = growth percent below 10; inactive = the rest.

Some test systems named below: NCI-H226 lung; NCI-H322M lung; HOP-62 NSCLC; NCI-H460 lung; HOP-92 NSCLC; NCI-H522 lung; A549/ATCC NSCLC; 786-0 renal; COLO 205 colon; DU-145 prostate; MALME-3M melanoma; MDA-MB-231 breast; RXF 393 renal; SF-268 CNS; SF-295 CNS; SF-539 CNS; UACC-257 melanoma; M14 melanoma; HCT-15 colon; K-562 leukemia.
Common to all, as to experiment: NCI-60 one-dose screen, 48 h (100 = growth as untreated, 0 = no growth, -100 = all killed)
What all share (details): 10 µM unless noted

Take `CCOC(=O)c1c(Nc2ccccc2)nn2c(N)c(C#N)c(-c3ccc(OC)cc3)nc12`: the growth is 42.3% in the test with NCI-H226 lung; 95.5% in the test with NCI-H322M lung; 61.3% in the test with HOP-62 NSCLC; 61.5% in the test with NCI-H460 lung; 47% in the test on HOP-92 NSCLC; 83.3% with NCI-H522 lung. Moreover, the growth in the test with A549/ATCC NSCLC is 69%; with 786-0 renal, 32.8%; in the test with COLO 205 colon, 96.3%; in the test on DU-145 prostate it was 66.3%; in the test with MALME-3M melanoma it was 61.1%; in the test with MDA-MB-231 breast, 78.1%. Moreover, the growth with RXF 393 renal is 46%; in the test on SF-268 CNS, 61.9%; with SF-295 CNS, 42.8%; with SF-539 CNS, 52.1%; in the test on UACC-257 melanoma, 95.4%; with M14 melanoma it was 78.6%. Further, the growth with HCT-15 colon is 84.6%.

In the case of `COc1cc(OC)c(C2SCC(=O)N2Nc2ncnc3ccccc23)cc1OC` (centres undefined), the growth in the test on NCI-H226 lung is 107%; in the test with NCI-H322M lung, 96.4%; in the test with HOP-62 NSCLC it was 100%; in the test on NCI-H460 lung it was 111%; in the test with HOP-92 NSCLC, 147%; in the test with NCI-H522 lung it was 98.9%. Further, the growth is 104% in the test on A549/ATCC NSCLC; 104% in the test on 786-0 renal; 113% in the test with COLO 205 colon; 106% with DU-145 prostate; 105% with K-562 leukemia; 96.2% in the test on MALME-3M melanoma. Further, the growth in the test with MDA-MB-231 breast was 98.8%; with RXF 393 renal it was 124%; in the test on SF-268 CNS, 107%; in the test with SF-295 CNS, 102%; in the test on SF-539 CNS, 95.3%; in the test with UACC-257 melanoma, 108%. Moreover, the growth with M14 melanoma was 107%; with HCT-15 colon, 103%.

With `c1ccc2c(NCCCn3ccnc3)c3oc4ccccc4c3nc2c1`, the growth was -1.35% (active) with NCI-H226 lung; -13.4% (active) in the test with NCI-H322M lung; 19.5% in the test on HOP-62 NSCLC; -19.3% (active) in the test with NCI-H460 lung; -23.7% (active) with HOP-92 NSCLC; -23.1% (active) in the test with NCI-H522 lung. The growth in the test on A549/ATCC NSCLC is 10.5%; in the test with 786-0 renal, 2.46% (active); in the test on COLO 205 colon, -30.9% (active); in the test with DU-145 prostate it was -17.2% (active); in the test on K-562 leukemia, 5.89% (active); with MALME-3M melanoma, 1.01% (active). Besides, the growth with MDA-MB-231 breast is -10% (active); with RXF 393 renal, -33.3% (active); in the test on SF-268 CNS it was 10.7%; with SF-295 CNS it was 5.7% (active); in the test with SF-539 CNS, 4.46% (active); with UACC-257 melanoma, 16.4%. Besides, the figures for the growth with M14 melanoma and with HCT-15 colon were 2.76% (active) and -6.93% (active), respectively.

As to `O=C(N/N=C/c1ccc([N+](=O)[O-])o1)c1[nH]c2ccc(Br)cc2c1-c1ccccc1`, the growth in the test with NCI-H226 lung is 15.8%; in the test on NCI-H322M lung it was 41.2%; in the test with HOP-62 NSCLC, 24.2%; in the test on NCI-H460 lung, -31.4% (active); in the test on HOP-92 NSCLC, -4.17% (active); in the test with NCI-H522 lung, -26.3% (active). For the same compound, the growth in the test with A549/ATCC NSCLC is 21.6%; with 786-0 renal, -5.08% (active); with DU-145 prostate, 16.2%; in the test on K-562 leukemia, 3.51% (active); with MALME-3M melanoma, 23%; in the test on MDA-MB-231 breast, -2.79% (active). In addition, the growth is 50.1% in the test with RXF 393 renal; 24.8% in the test with SF-268 CNS; 21.3% in the test with SF-295 CNS; 4.34% (active) with SF-539 CNS; 37.5% with UACC-257 melanoma; -35.4% (active) in the test on M14 melanoma. Also, the growth in the test with HCT-15 colon is 9.3% (active).

As to `[Cl][Ru].c1ccc(-c2cc(-c3ccccn3)nc(-c3ccccn3)c2)cc1.c1ccc(-c2ccnc3c2ccc2c(-c4ccccc4)ccnc23)cc1`, the growth with NCI-H226 lung was -18% (active); with NCI-H322M lung, -6.84% (active); with HOP-62 NSCLC, 25.1%; in the test with NCI-H460 lung, -63% (active); in the test with HOP-92 NSCLC it was -42.9% (active); in the test with A549/ATCC NSCLC it was 14.8%. Besides, the growth with 786-0 renal was 6.1% (active); in the test on COLO 205 colon, -77.9% (active); with DU-145 prostate, 7.67% (active); with K-562 leukemia it was 1.44% (active); with MALME-3M melanoma, -34.3% (active); in the test with MDA-MB-231 breast, -48.4% (active). Further, the growth with RXF 393 renal was -39% (active); in the test with SF-268 CNS it was 13.8%; with SF-295 CNS, -23.1% (active); in the test on SF-539 CNS it was -20.5% (active); in the test with UACC-257 melanoma, -28.7% (active); in the test on M14 melanoma, -57.1% (active). The growth in the test on HCT-15 colon was 45.8%.

As for `COc1ccc(C(=O)/C=C/c2ccc(OCc3ccc(C)cc3)c(OC)c2)cc1OC`, the growth is 59.2% in the test on NCI-H226 lung; 70.4% in the test with NCI-H322M lung; 101% with HOP-62 NSCLC; 60.1% in the test on NCI-H460 lung; 60.6% in the test on HOP-92 NSCLC; 63.3% with A549/ATCC NSCLC. In addition, the growth is 83.7% in the test with 786-0 renal; 95.3% in the test on COLO 205 colon; 70.3% with DU-145 prostate; 25.4% with K-562 leukemia; 87.8% in the test with MALME-3M melanoma; 59% in the test with MDA-MB-231 breast. The growth was 103% in the test with RXF 393 renal; 72.4% with SF-268 CNS; 75.2% with SF-295 CNS; 72.1% in the test with SF-539 CNS; 80.3% with UACC-257 melanoma; 86.8% with M14 melanoma. Moreover, the growth in the test on HCT-15 colon is 34.4%.

Turning to `O=C(CCN1C(=O)/C(=C/c2ccccc2F)SC1=S)N1CCOCC1`, the growth is 105% with NCI-H226 lung; 80.5% with NCI-H322M lung; 117% with HOP-62 NSCLC; 90.7% with NCI-H460 lung; 133% in the test with HOP-92 NSCLC; 41.4% in the test with NCI-H522 lung. Also, the growth with A549/ATCC NSCLC is 102%; with 786-0 renal it was 77.4%; in the test on DU-145 prostate, 57.5%; in the test with K-562 leukemia it was 32.2%; in the test with MALME-3M melanoma, 74.1%; with MDA-MB-231 breast, 71%. Moreover, the growth with RXF 393 renal is 41.2%; with SF-268 CNS, 101%; with SF-295 CNS, 97.8%; in the test with SF-539 CNS it was 87.8%; in the test with UACC-257 melanoma, 89.8%; in the test on M14 melanoma it was 80.5%. Also, the growth in the test on HCT-15 colon is 45.5%.

For `Cc1ccc(CNS(=O)(=O)/N=C2\NC(=O)NC2=C(Cl)Cl)cc1`, the growth in the test on NCI-H226 lung was 79.1%; in the test on NCI-H322M lung it was 99.9%; in the test on HOP-62 NSCLC, 46.2%; in the test with NCI-H460 lung it was 75.3%; in the test with HOP-92 NSCLC, -1.1% (active); in the test on A549/ATCC NSCLC, 99.2%. The growth with 786-0 renal is 36.6%; in the test with COLO 205 colon, 113%; in the test on DU-145 prostate, 32.6%; in the test with K-562 leukemia it was 27.7%; in the test with MALME-3M melanoma, 94.7%; in the test on MDA-MB-231 breast it was 40.3%. In addition, the growth in the test on RXF 393 renal is 96.9%; in the test with SF-268 CNS, 61.8%; in the test on SF-295 CNS, 4.1% (active); with SF-539 CNS, 1.74% (active); with UACC-257 melanoma it was 60.2%; in the test with M14 melanoma, 87.2%. In the test with HCT-15 colon, the growth was 95.3%.
